# Assay results from ChEMBL document CHEMBL1157539, “Thousands of chemical starting points for antimalarial lead identification” (Nature, 2010).
# What was measured:
# Assay type in all cases: functional
# Plasmodium falciparum [1] = assay: GSK_TCMDC: Inhibition of Plasmodium falciparum 3D7 in whole red blood cells, using parasite LDH activity as an index of growth. Test compounds present at 2uM
# Plasmodium falciparum [2] = assay: GSK_TCMDC: Inhibition of Plasmodium falciparum Dd2 in whole red blood cells, using parasite LDH activity as an index of growth. Test compounds present at 2uM
# HepG2 = assay: GSK_TCMDC: Percent inhibition of human HepG2 cell line. Test compounds present at 10uM.
Structure (SMILES),Inhibition (Plasmodium falciparum [1]) [%],Inhibition (Plasmodium falciparum [2]) [%],Inhibition (HepG2) [%]
CCNc1cc(C(=O)N[C@@H](Cc2ccccc2)[C@H](O)CN[C@H]2CCc3ccccc32)cc(N2CCCC2=O)c1,98,99,8
COc1ccc(Br)cc1/C=C/C(=O)Nc1cccc(C2CCCN(C)C2)c1.O=CO (centres undefined),99,30,12
CCC(C)(C)C1CCc2nc(N)nc(N)c2C1.Cl (centres undefined),95,97,71
O=C(CNC1CCCCC1)Nc1cccc(C(=O)Nc2cccc(C(F)(F)F)c2)c1.O=C(O)C(=O)O,93,80,17
Cl.O=C(NCCCCN1CCC(c2ccc3ccccc3c2O)CC1)c1ccc(-c2ccc(Cl)cc2)cc1,100,99,84
COc1ccc2c(=O)ccn(CCN3CCC(NCc4ccc5c(n4)NC(=O)CS5)CC3)c2c1.Cl,98,99,7
COC1CCC(C(=O)Nc2ccc(-c3cccc(-c4nc5cccc(C)c5[nH]4)c3)cc2)CC1 (centres undefined),97,60,89
COc1cc2nc(NCCc3ccccc3)nc(NCc3ccc(C#N)cc3)c2cc1OC,100,100,52
CN(C)/C(=N/C(=N)Nc1ccc(Cl)cc1)NCCCCCCN/C(=N\C(=N)Nc1ccc(Cl)cc1)N(C)C,97,98,11
Clc1cccc(C23N/C(=N\c4nc5ccccc5[nH]4)NC2(c2ccccc2)N/C(=N\c2nc4ccccc4[nH]2)N3)c1 (centres undefined),85,88,0
COc1ccc(CNCc2cccc(-c3ccc(-c4nc5cc(C(F)(F)F)ccc5[nH]4)cc3)c2)cc1.O=C(O)C(F)(F)F,100,95,23
CCc1ccc(CN2CCC(CNC(=O)c3cc(-c4cccc(F)c4)cs3)C2)cc1.O=C(O)C(F)(F)F (centres undefined),84,4,23
COc1ccc(CNc2ncc(-c3ccsc3)c(-c3nccs3)n2)cc1OC,86,69,10
CN(C)CCCNc1ccnc2cc(Cl)ccc12,100,100,10
COc1cccc(C2CCN(CCN3CCC(NC(=O)c4ccc(-c5ccc(Cl)cc5)cc4)CC3)CC2)c1,93,42,31
CCOCc1cnc(C)nc1CNC(=O)c1c(C)[nH]c2ccc(C)cc12,84,65,8
COc1ccccc1CCNc1nc(C)cc(N[C@@H](Cc2ccccc2)C(=O)NCc2cccc(F)c2)n1.O=C(O)C(F)(F)F,99,86,31
COc1ccc2ccccc2c1CCCCN1CCN(CC(c2ccc(F)cc2)N2CCN(C3CCCC3)CC2)CC1.O=C(O)C(F)(F)F (centres undefined),88,51,88
NC(=O)c1cc2nc(Nc3ccc(F)cc3)nc(NC3CCC3)c2[nH]1.O=CO,100,100,0
CCN1CCN(c2cc(C)c3cc(NC(=O)c4cccc(Cl)c4)ccc3n2)CC1,100,58,4
CCCCc1ccc(C(=O)Nc2ccc3nc(N4CCN(CC)CC4)cc(C)c3c2)cc1,91,13,32
Cc1ccc(C)c(NC(=O)CC2C(=O)N(c3ccccc3)C(=S)N2Cc2ccco2)c1 (centres undefined),100,99,9
COc1ccc2nccc(N3CCC(O)(CCNCc4ccc5c(n4)NC(=O)CO5)CC3)c2n1.Cl,100,24,18
O=C(/C=C/c1ccc(Cl)c(Cl)c1)NCCCCCN1CCCC(CNC(=O)/C=C/c2ccccc2)C1 (centres undefined),98,6,37
N#Cc1cccc(CNC(=O)c2cccc(Nc3ccnc4ccc(F)cc34)c2)c1.O=C(O)C(F)(F)F,87,26,0
COc1ccc(-c2ccc3c(-c4ccc(F)cc4)cnc(N)c3c2)cn1,99,86,4
COc1cc(-c2cc(-c3ccc(S(C)(=O)=O)cc3)cnc2N)ccc1O,97,97,37
Cc1nc2c(c(C)nn2C(C)(C)C)c(C)c1CCC(=O)Nc1ccc(CN2CCCC2)cc1,89,5,1
